Our source for the growth values is PubChem BioAssay (NCI).

About 83,000 compounds went through this panel and 20% of them were active in at least one assay; those are over-represented in the sample as a whole.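 How to read the values: 0–100, growth inhibition (40 = 60% inhibited); 0, no net growth; -100 to 0, cell death (-40 = 40% of starting cells died; -100 = all dead).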 A number with no mark means an inactive call. Activity calls are given as the source filed them. How the source made its calls: active means growth percent below 10; inactive means the rest.

One experiment concerns UACC-257 melanoma. As to the kind of experiment: NCI-60 one-dose screen, 48 h (100 = growth as untreated, 0 = no growth, -100 = all killed). Conditions: 10 µM unless noted.
As to `COc1cc2c3c(n(CCCCNCCCn4c5c(c6cc(OC)c(OC)cc6c4=O)C(=O)c4cc6c(cc4-5)OCO6)c(=O)c2cc1OC)-c1cc2c(cc1C3=O)OCO2`, the growth is 94.8%.
The same measure, in the same setting: with `CNC(=O)c1c(NC(=O)c2ccc(C(C)(C)C)cc2)sc2c(CN(C)C)c(O)ccc12` the figure was -56.4% (active); with `CCCCn1sc(=O)n(Cc2ccc(CNC(=O)OCc3ccc4c(Cl)cc(Cl)c(O)c4n3)cc2)c1=O`, 97.6%.
Consider `O=C1Nc2ccc(F)cc2/C1=N/c1nnc(Sc2ccccc2)s1`, for which the growth is 100%.
In the case of `N#Cc1c(N2CCOCC2)nc(=S)[nH]c1-c1ccccc1`, the growth was 91.8%.
As to `O=C(CSc1nnc2sc(Nc3cccc(Cl)c3)nn12)c1ccc(F)cc1`, the growth was 102%.
For the compound `C=C(CO)[C@@H]1CC[C@]2(COC3CCCCO3)CC[C@]3(C)[C@H](CC[C@@H]4[C@@]5(C)C=C(C=O)C(=O)C(C)(C)[C@@H]5CC[C@]43C)[C@@H]12` (stereo partly drawn), the growth was -64.4% (active).
On the same count and under the same terms, with `COc1ccc(-c2cc(C(=O)N3N=C(c4ccc(N)cc4)CC3c3ccccc3)c3ccccc3n2)cc1` (stereo not drawn) the figure was 47.2%; with `COc1ccc(-c2cc(-c3cc(OC)c(OC)c(OC)c3)c(C#N)c(=O)n2CCCCCC(=O)NO)cc1`, 99.6%; with `Cn1ccnc1C(=O)/C=C/c1ccc(C(=O)Nc2ccc(F)cc2)cc1`, 62.2%.
For the compound `C=C1C(=O)O[C@H]2[C@H]1CC/C(COC(=O)NCCCCCCCCNC(=O)OC/C1=C/CC[C@@]3(C)O[C@H]3[C@H]3OC(=O)C(=C)[C@@H]3CC1)=C\CC[C@@]1(C)O[C@@H]21`, the growth was -55.1% (active).
On to `C/C(C=O)=C\c1ccc2c(c1)OCO2`, for which the growth is 109%.
Same read-out and setting: for `COc1cccc(/C=C/C(=O)c2cc3c(N)c(C(=O)Nc4cccc(Cl)c4C)sc3nc2C)c1` the value was 57.4%; for `COC(=O)/C=C1/SC(=Nc2cccc(Cl)c2)N(CCc2c[nH]c3ccc(O)cc23)C1=O`, 31.9%; for `CCC/C(=N\NC(N)=O)C(OC)OC`, 103%.
As for `COc1ccc2cc(Cn3cc[n+](Cc4ccc5ccccc5c4)c3)ccc2c1`, the growth is -15.8% (active).
On the same count and under the same terms, for `Cn1c(=O)c2c(c3ccccc31)OC(N)=C(C#N)C21C(=O)c2ccccc2C1=O` the value was 108%; for `CN1CCN(c2ccc3c(c2)nc(NNC(=O)c2cnccn2)c2cccn23)CC1`, 46.6%; for `Cc1cc(C)c(-c2c(O)c(Br)c(-c3c(C)cc(C)c(Br)c3C)c(O)c2Br)c(C)c1Br`, -19% (active).
For `CCN(CC)S(=O)(=O)c1ccc(S(=O)(=O)N2CCC[C@@H](C(=O)N3CCN(C(=O)OC(C)(C)C)CC3)C2)cc1`, the growth was 49.9%.
On the same count and under the same terms, with `O=C1/C=C/[C@@H](O)[C@@H]2C[C@@H](O)C[C@H]2/C=C/CCC[C@H](CCOCc2ccccc2)O1` the figure was 20.4%; with `COc1ccc(C2=Nc3c/c(=C\c4c(O)[nH]c5cc(Cl)ccc45)ccc3=N2)cc1`, 74.5%.
Regarding `CCCCCCCCCCCCCCCCCCOc1ccccc1CC(=O)NCC[N+]1(C)CCOCC1`, the growth was 99.4%.
Turning to `Cc1ccc(-c2cc(C(=O)N3N=C(c4ccc(N)cc4)CC3c3ccc(Cl)cc3)c3ccccc3n2)cc1` (stereo not drawn), the growth is 43.7%.
The same measure, in the same setting: for `O=C(CN1C(=O)/C(=C/c2ccco2)SC1=S)NCCc1c[nH]c2ccc(F)cc12` the value was 113%; for `CCN(CC)CCN(CCN(CC)CC)c1ccccc1`, 93.1%.
Consider `COc1cc(C(=O)C(=O)c2cc(OC)c(O)c(OC)c2)cc(OC)c1O`, for which the growth was 98.3%.
For `O=C(/C=C/c1ccc(Br)cc1)c1ccc(-n2cc(CN3CCN(c4cc5c(cc4F)c(=O)c(C(=O)O)cn5C4CC4)CC3)nn2)cc1`, the growth was 95.8%.

A further experiment relates to M14 melanoma. The experiment is described as above. To be noted: 10 µM unless noted.
In the case of `Fc1ccc(COc2ccc(Nc3ncnc4sc5c(c34)CCCC5)cc2)cc1`, the growth is 104%.
Regarding `COc1cc(C2Cc3ncccc3-c3[nH]c(=O)c4cccnc4c32)cc(OC)c1OC` (stereo not drawn), the growth was 10.3%.
Still for that read-out and setting: with `O=C(c1ccc(Cl)cc1Cl)N1c2ccccc2Sc2ccccc21` the figure was 59.8%.
Consider `O=C(N/N=C/c1ccc([N+](=O)[O-])cc1)c1ccc2nc(-c3ccc(Cl)cc3)[nH]c2c1`, for which the growth was 25.9%.
On the same count and under the same terms, for `O=C(NCc1ccccc1O)c1cccc2ccccc12` the value was 75.8%; for `CC1=C(C(=O)n2c3ccccc3c3ccccc32)C(c2cccc([N+](=O)[O-])c2)C(C(=O)n2c3ccccc3c3ccccc32)=C(C)N1`, 100%.
In the case of `COc1ccc(/C=C/C(=O)c2ccc(NC(=O)CSc3nnc(-c4cc(-c5ccccc5)nc5ccccc45)n3-c3ccccc3)cc2)cc1`, the growth was 99%.
`Cn1cc(-c2nc(-c3c[nH]c4ccncc34)cs2)c2cc(Br)ccc21`: the growth was -74.2% (active).
Consider `C#Cc1cccc(Oc2ccc(NC(=O)CCl)cc2)c1`, for which the growth was 24.6% [8.25 µM].
For the compound `CC1(C)CC[C@]2(C(=O)N3CCOCC3)CC[C@]3(C)C(=CC[C@@H]4[C@@]5(C)C/C(=C/c6ccncc6)C(=O)C(C)(C)[C@@H]5CC[C@]43C)[C@@H]2C1`, the growth was -8.66% (active).
Turning to `CC(C)c1ccc(NC(=O)Nc2ccc(NC(=O)c3ccccc3N)cc2)cc1`, the growth is 34%.
In the case of `Cc1cc(C(=O)Nc2cc(Nc3ncccc3-c3ncnc4nc[nH]c34)ccc2F)cc(C(F)(F)F)c1`, the growth was 5.2% (active).
On to `COc1cc2c3c(n(CCCCNCCCn4c5c(c6cc(OC)c(OC)cc6c4=O)C(=O)c4cc6c(cc4-5)OCO6)c(=O)c2cc1OC)-c1cc2c(cc1C3=O)OCO2`, for which the growth is 96.3%.
Take `CNC(=O)c1c(NC(=O)c2ccc(C(C)(C)C)cc2)sc2c(CN(C)C)c(O)ccc12`: the growth is -72.3% (active).
On to `CCCCn1sc(=O)n(Cc2ccc(CNC(=O)OCc3ccc4c(Cl)cc(Cl)c(O)c4n3)cc2)c1=O`, for which the growth is 60.7%.
Consider `O=C1Nc2ccc(F)cc2/C1=N/c1nnc(Sc2ccccc2)s1`, for which the growth was 99.2%.
Consider `N#Cc1c(N2CCOCC2)nc(=S)[nH]c1-c1ccccc1`, for which the growth is 80.2%.
For the compound `O=C(CSc1nnc2sc(Nc3cccc(Cl)c3)nn12)c1ccc(F)cc1`, the growth is 96%.
On to `C=C(CO)[C@@H]1CC[C@]2(COC3CCCCO3)CC[C@]3(C)[C@H](CC[C@@H]4[C@@]5(C)C=C(C=O)C(=O)C(C)(C)[C@@H]5CC[C@]43C)[C@@H]12` (stereo partly drawn), for which the growth was -65.5% (active).
Take `COc1ccc(-c2cc(C(=O)N3N=C(c4ccc(N)cc4)CC3c3ccccc3)c3ccccc3n2)cc1` (stereo not drawn): the growth is 17.2%.
For the compound `COc1ccc(-c2cc(-c3cc(OC)c(OC)c(OC)c3)c(C#N)c(=O)n2CCCCCC(=O)NO)cc1`, the growth is 99.5%.
Regarding `Cn1ccnc1C(=O)/C=C/c1ccc(C(=O)Nc2ccc(F)cc2)cc1`, the growth is 17.6%.
In the case of `C=C1C(=O)O[C@H]2[C@H]1CC/C(COC(=O)NCCCCCCCCNC(=O)OC/C1=C/CC[C@@]3(C)O[C@H]3[C@H]3OC(=O)C(=C)[C@@H]3CC1)=C\CC[C@@]1(C)O[C@@H]21`, the growth was -67.8% (active).
For the compound `C/C(C=O)=C\c1ccc2c(c1)OCO2`, the growth is 121%.
For the compound `COc1cccc(/C=C/C(=O)c2cc3c(N)c(C(=O)Nc4cccc(Cl)c4C)sc3nc2C)c1`, the growth was -28.4% (active).
With `COC(=O)/C=C1/SC(=Nc2cccc(Cl)c2)N(CCc2c[nH]c3ccc(O)cc23)C1=O`, the growth was 13%.
`CCC/C(=N\NC(N)=O)C(OC)OC`: the growth was 96.9%.
For `COc1ccc2cc(Cn3cc[n+](Cc4ccc5ccccc5c4)c3)ccc2c1`, the growth is 17.5%.
`Cn1c(=O)c2c(c3ccccc31)OC(N)=C(C#N)C21C(=O)c2ccccc2C1=O`: the growth was 87.2%.
Turning to `CN1CCN(c2ccc3c(c2)nc(NNC(=O)c2cnccn2)c2cccn23)CC1`, the growth was 18.2%.
As for `Cc1cc(C)c(-c2c(O)c(Br)c(-c3c(C)cc(C)c(Br)c3C)c(O)c2Br)c(C)c1Br`, the growth is 29.6%.
Regarding `CCN(CC)S(=O)(=O)c1ccc(S(=O)(=O)N2CCC[C@@H](C(=O)N3CCN(C(=O)OC(C)(C)C)CC3)C2)cc1`, the growth was 77.9%.
Consider `O=C1/C=C/[C@@H](O)[C@@H]2C[C@@H](O)C[C@H]2/C=C/CCC[C@H](CCOCc2ccccc2)O1`, for which the growth is 9.22% (active).
Regarding `COc1ccc(C2=Nc3c/c(=C\c4c(O)[nH]c5cc(Cl)ccc45)ccc3=N2)cc1`, the growth was 50.5%.
The same measure, in the same setting: with `CCCCCCCCCCCCCCCCCCOc1ccccc1CC(=O)NCC[N+]1(C)CCOCC1` the figure was 69.6%; with `Cc1ccc(-c2cc(C(=O)N3N=C(c4ccc(N)cc4)CC3c3ccc(Cl)cc3)c3ccccc3n2)cc1` (stereo not drawn), -24% (active).
Same read-out and setting: with `O=C(CN1C(=O)/C(=C/c2ccco2)SC1=S)NCCc1c[nH]c2ccc(F)cc12` the figure was 106%.
On to `CCN(CC)CCN(CCN(CC)CC)c1ccccc1`, for which the growth was 82.3%.
Take `COc1cc(C(=O)C(=O)c2cc(OC)c(O)c(OC)c2)cc(OC)c1O`: the growth is 104%.
With `O=C(/C=C/c1ccc(Br)cc1)c1ccc(-n2cc(CN3CCN(c4cc5c(cc4F)c(=O)c(C(=O)O)cn5C4CC4)CC3)nn2)cc1`, the growth was 87%.
